The values that follow come from PubChem BioAssay (Tox21).

Values joined by “and” are separate entries in the source; they are usually repeats but may differ in a detail not shown here. Identical values can stand only once. Results filed as inconclusive are left out. Some compounds were tested as several samples or in several runs, with calls that do not always agree. Active and inactive are the calls of the source. Unless noted, calls come from the whole dose curve; as a rule, active = well fitted curve in the direction sought with a large enough effect in the repeat runs; inconclusive = weak or mixed curves; inactive = no such curve, though single readings can be large; an effect the other way counts as inactive or inconclusive.

Assay [1] is described as follows: qHTS assay to identify aromatase inhibitors - cell viability counter screen (AID 743084).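 Note: cells stimulated with testosterone during compound exposure; nearly all actives have a fitted effect of over 55% in size.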 For orientation: In qHTS, concentration-response curves come from the screen itself.
In assay [2] the target is Aryl hydrocarbon receptor (Homo sapiens) (UniProt P35869). Put plainly: qHTS assay to identify small molecule that activate the aryl hydrocarbon receptor (AhR) signaling pathway (AID 743085).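 Note: HG2L7.5c1 human HepG2 liver cells with stably integrated DRE-driven firefly reporter; series mostly up to about 70 µM; nearly all actives have a fitted effect of over 15% in size.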 Summed up: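 HepG2 cells (HG2L7.5c1) stably carrying a firefly luciferase reporter driven by 20 dioxin responsive elements were exposed to compound for 24 h at 37C after a 5 h settling period; luminescence rise (ONE-Glo) indicated activation.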
Aryl hydrocarbon receptor (Homo sapiens), sequence (P35869 whole entry, looked up): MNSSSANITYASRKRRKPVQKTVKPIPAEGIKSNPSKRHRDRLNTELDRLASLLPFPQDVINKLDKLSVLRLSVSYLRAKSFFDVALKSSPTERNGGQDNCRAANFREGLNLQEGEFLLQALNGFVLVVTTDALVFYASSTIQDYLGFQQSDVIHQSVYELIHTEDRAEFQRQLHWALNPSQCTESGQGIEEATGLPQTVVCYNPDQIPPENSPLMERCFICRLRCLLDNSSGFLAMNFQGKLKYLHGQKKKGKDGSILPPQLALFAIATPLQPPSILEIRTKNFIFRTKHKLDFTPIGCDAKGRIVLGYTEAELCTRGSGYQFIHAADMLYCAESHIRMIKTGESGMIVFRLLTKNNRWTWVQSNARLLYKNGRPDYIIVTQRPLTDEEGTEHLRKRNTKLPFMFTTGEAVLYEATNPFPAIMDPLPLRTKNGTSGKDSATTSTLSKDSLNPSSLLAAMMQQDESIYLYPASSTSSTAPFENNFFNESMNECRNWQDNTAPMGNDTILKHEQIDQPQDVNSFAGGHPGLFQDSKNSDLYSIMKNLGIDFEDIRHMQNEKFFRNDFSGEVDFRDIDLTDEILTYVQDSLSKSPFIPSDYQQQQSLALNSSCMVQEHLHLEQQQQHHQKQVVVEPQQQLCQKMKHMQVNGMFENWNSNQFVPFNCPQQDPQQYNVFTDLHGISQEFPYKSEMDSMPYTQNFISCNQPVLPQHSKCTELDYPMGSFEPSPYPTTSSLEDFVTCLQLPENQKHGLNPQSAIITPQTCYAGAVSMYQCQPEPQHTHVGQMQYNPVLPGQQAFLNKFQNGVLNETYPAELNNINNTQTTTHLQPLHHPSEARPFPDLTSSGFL

Assay [3] can be described thus: qHTS assay to identify small molecule that activate the aryl hydrocarbon receptor (AhR) signaling pathway - cell viability counter screen (AID 743086).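 Note: HepG2 liver cells carrying the AhR DRE luciferase reporter; series mostly up to about 70 µM; nearly all actives have a fitted effect of over 45% in size.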 In a few lines: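 HepG2-AhR-luc (HG2L7.5c1) cells, 4000/well, treated 24 h at 37 C with compound; viability measured as CellTiter-Fluor fluorescence after 30 min in the same wells as the luciferase read.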
Assay [4] can be described thus: qHTS assay to identify small molecule antagonists of the peroxisome proliferator-activated receptor gamma (PPARg) signaling pathway - cell viability counter screen (AID 743194). Note: nearly all actives have a fitted effect of over 55% in size. In a few lines:
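Cytotoxicity counter screen in PPARg-bla HEK293H cells, same wells as reporter assay. Compounds plus 50 nM rosiglitazone (final) for 17 h at 37 C, then viability read by CellTiter-Glo luminescence.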

The nature of assay [5]: qHTS assay for small molecule agonists of the antioxidant response element (ARE) signaling pathway (AID 743202; active = well fitted activation curve with a large enough effect in the signal ratio in the repeat runs, not every such curve was filed as active; the % refers to the signal ratio; note: potency is the fitted concentration of half-maximal effect). In a few lines:
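HepG2 ARE-bla reporter line, 2,000 cells/well; 5 h preincubation 37 C/5% CO2; compound (DMSO) 16 h 37 C; B/G FRET substrate 2 h RT; fluorescence intensity.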

Assay [6] is described as follows: qHTS assay for small molecule agonists of the antioxidant response element (ARE) signaling pathway - cell viability counter screen (AID 743203; calls by dose curve; note: nearly all actives have a fitted effect of over 55% in size; note: potency is the fitted concentration of half-maximal effect). In a few lines: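 Viability counter screen: CellTiter-Glo luminescence, read after 30 min at room temperature, in ARE-bla HepG2 wells. Compound exposure lasted 16 h at 37C/5% CO2, following a 5 h pre-incubation of the cells after plating.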

Assay [7] can be described thus: qHTS assay for small molecule activators of the heat shock response signaling pathway - cell viability counter screen (AID 743209). Note: nearly all actives have a fitted effect of over 50% in size. Summed up:
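Cytotoxicity counter screen run in the same wells as the heat-shock bla reporter assay: HeLa HSE-bla cells, 5 h compound exposure at 37 C, viability read by CellTiter-Glo luminescence.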

Assay [8] can be described thus: qHTS assay for small molecule activators of the heat shock response signaling pathway (AID 743210; active = well fitted activation curve with a large enough effect in the signal ratio in the repeat runs, with a control signal flat, not every such curve was filed as active; the % refers to the signal ratio; note: series mostly up to about 63 µM). In a few lines: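 Beta-lactamase reporter read-out: FRET substrate fluorescence after 2.5 h at RT, following 5 h compound treatment at 37 C of HeLa cells carrying HSE-driven bla reporter; quantitative HTS format.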
Assay [9] can be described thus: qHTS assay to identify small molecule agonists of the peroxisome proliferator-activated receptor delta (PPARd) signaling pathway - cell viability counter screen (AID 743211). Note: nearly all actives have a fitted effect of over 55% in size. Summed up:
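PPARd-bla HEK293H cells (UAS-beta-lactamase reporter) were treated with compounds for 17 h at 37 C. Viability was then read in the same wells by CellTiter-Glo luminescence after 30 min at room temperature.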

For assay [10], the target named is Peroxisome proliferator-activated receptor delta (Homo sapiens) (UniProt Q03181). Put plainly: qHTS assay to identify small molecule agonists of the peroxisome proliferator-activated receptor delta (PPARd) signaling pathway (AID 743212; calls by dose curve). Summed up: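 Read-out: beta-lactamase FRET fluorescence after 2 h room-temperature incubation with LiveBLAzer B/G substrate. Cells were HEK293H carrying a UAS-bla reporter for PPARd, treated at 37 C with DMSO-dissolved compounds.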
Peroxisome proliferator-activated receptor delta (Homo sapiens), sequence (Q03181 whole entry, looked up): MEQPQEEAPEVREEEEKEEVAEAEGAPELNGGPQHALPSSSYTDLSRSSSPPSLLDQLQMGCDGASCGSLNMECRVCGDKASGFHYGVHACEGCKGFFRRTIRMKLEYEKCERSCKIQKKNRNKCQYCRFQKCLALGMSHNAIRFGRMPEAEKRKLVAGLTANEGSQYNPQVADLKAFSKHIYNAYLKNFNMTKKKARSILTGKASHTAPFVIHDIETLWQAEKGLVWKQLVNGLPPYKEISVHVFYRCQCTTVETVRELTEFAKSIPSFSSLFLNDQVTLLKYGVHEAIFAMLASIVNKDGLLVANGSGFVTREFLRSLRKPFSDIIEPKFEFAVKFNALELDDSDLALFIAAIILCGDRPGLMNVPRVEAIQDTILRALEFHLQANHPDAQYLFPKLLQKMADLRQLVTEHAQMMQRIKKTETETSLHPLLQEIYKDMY

Assay [11] is described as follows: qHTS assay to identify small molecule antagonists of the peroxisome proliferator-activated receptor delta (PPARd) signaling pathway - cell viability counter screen (AID 743213). Note: nearly all actives have a fitted effect of over 50% in size. Summed up:
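Same-well viability: cells pre-incubated 5 h, dosed with compound plus 300 nM L165041, kept 17 h at 37 C, FRET substrate 2 h RT, then CellTiter-Glo 30 min RT and luminescence.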

In assay [12] the target is Peroxisome proliferator-activated receptor delta (Homo sapiens) (UniProt Q03181). Kind of assay: qHTS assay to identify small molecule antagonists of the peroxisome proliferator-activated receptor delta (PPARd) signaling pathway (AID 743215; active = well fitted inhibition curve with a large enough effect in the signal ratio in the repeat runs, not every such curve was filed as active; the % refers to the signal ratio;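 note: cells stimulated with agonist L165041 at 300 nM final during compound exposure; series mostly up to about 62 µM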). Summed up:
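Agonist L165041 (300 nM final) added with compound to PPARd-bla HEK293H UAS-bla reporter cells; 17 h incubation at 37 C. Read-out: LiveBLAzer FRET substrate, 2 h at room temperature, fluorescence intensity.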

Assay [13] deals with Bile acid receptor (Homo sapiens) (UniProt Q96RI1). Put plainly: qHTS assay to identify small molecule antagonists of the farnesoid-X-receptor (FXR) signaling pathway (AID 743217; active = well fitted inhibition curve with a large enough effect in the signal ratio in the repeat runs, not every such curve was filed as active; the % refers to the signal ratio). In a few lines:
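Antagonist mode: chenodeoxycholic acid at 50 uM final stimulates a UAS-driven beta-lactamase reporter in HEK 293T FXR-bla cells during 16 h, 37C compound exposure. Read-out is FRET substrate fluorescence after 2 h at room temperature.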

For assay [14] the target is unchanged. Kind of assay: qHTS assay to identify small molecule agonists of the farnesoid-X-receptor (FXR) signaling pathway (AID 743220; active = well fitted activation curve with a large enough effect in the signal ratio in the repeat runs, not every such curve was filed as active; the % refers to the signal ratio). Summed up:
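FXR-UAS-bla HEK 293T cells carrying a UAS-driven beta-lactamase reporter were plated for 5 h at 37C/5% CO2, then exposed to DMSO-dissolved Tox21 10K compounds for 16 h at 37C. A LiveBLAzer B/G FRET substrate was loaded for 2 h at room temperature before fluorescence reading.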

Assay [15] in a line: qHTS assay to identify small molecule antagonists of the farnesoid-X-receptor (FXR) signaling pathway - cell viability counter screen (AID 743221; active = well fitted cell-killing curve with a large enough effect in the repeat runs, not every such curve was filed as active; note: nearly all actives have a fitted effect of over 50% in size). Summed up: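 FXR-UAS-bla HEK 293T cells were treated with test compounds plus chenodeoxycholic acid (50 uM final) for 16 h at 37 C. Cell viability in the same wells was then read as CellTiter-Glo luminescence after 30 min at room temperature.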

For assay [16], the target named is Vitamin D3 receptor (Homo sapiens) (UniProt P11473). Kind of assay: qHTS assay to identify small molecule agonists of the vitamin D receptor (VDR) signaling pathway (AID 743222; calls by dose curve). In a few lines:
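Agonist mode, beta-lactamase reporter: fluorescence from LiveBLAzer B/G FRET substrate (2 h, room temperature) read after 16 h compound treatment at 37 C of VDR-bla cells, which were pre-incubated 4 h after seeding.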

Assay [17] concerns the target Peroxisome proliferator-activated receptor gamma (Homo sapiens) (UniProt P37231). Kind of assay: qHTS assay to identify small molecule agonists of the peroxisome proliferator-activated receptor gamma (PPARg) signaling pathway (AID 743094; active = well fitted activation curve with a large enough effect in the signal ratio in the repeat runs, not every such curve was filed as active; the % refers to the signal ratio). In a few lines: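 Agonist activity was taken from a beta-lactamase reporter (FRET substrate, 1 h at room temperature) in HEK293H cells carrying a PPARg UAS-bla construct. Compounds in DMSO were incubated 17 h at 37C after a 5 h cell pre-incubation.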

Assay [18] is described as follows: qHTS assay to identify small molecule agonists of the farnesoid-X-receptor (FXR) signaling pathway - cell viability counter screen (AID 743218). Note: nearly all actives have a fitted effect of over 45% in size. Summed up:
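Viability counter screen in the same wells: CellTiter-Glo luminescence, 30 min room-temperature incubation, measured after the beta-lactamase read. Cells were GeneBLAzer FXR-UAS-bla HEK 293T, compound-treated 16 h at 37C.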

Assay [19] concerns the target Peroxisome proliferator-activated receptor gamma (Homo sapiens) (UniProt P37231). Put plainly: qHTS assay to identify small molecule antagonists of the peroxisome proliferator-activated receptor gamma (PPARg) signaling pathway (AID 743191; calls by dose curve; note: series mostly up to about 63 µM; nearly all actives have a fitted effect of over 30% in size). Summed up:
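GeneBLAzer PPARg UAS-bla HEK293H cells, 5 h post-plating, exposed to compounds 17 h at 37C. LiveBLAzer B/G FRET substrate added for 1 h at room temperature; beta-lactamase reporter read by fluorescence intensity.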

Assay [20] deals with Vitamin D3 receptor (Homo sapiens) (UniProt P11473). Put plainly: qHTS assay to identify small molecule antagonists of the vitamin D receptor (VDR) signaling pathway (AID 743223; active = well fitted inhibition curve with a large enough effect in the signal ratio in the repeat runs, not every such curve was filed as active; the % refers to the signal ratio). Summed up:
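VDR-bla cells were plated, incubated 4 h at 37C, then given compound and 1alpha,25-dihydroxyvitamin D3 (3 nM final). After 16 h at 37C, LiveBLAzer B/G FRET substrate was added for 2 h at room temperature and fluorescence read.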

Vitamin D3 receptor (Homo sapiens), sequence (P11473 whole entry, looked up): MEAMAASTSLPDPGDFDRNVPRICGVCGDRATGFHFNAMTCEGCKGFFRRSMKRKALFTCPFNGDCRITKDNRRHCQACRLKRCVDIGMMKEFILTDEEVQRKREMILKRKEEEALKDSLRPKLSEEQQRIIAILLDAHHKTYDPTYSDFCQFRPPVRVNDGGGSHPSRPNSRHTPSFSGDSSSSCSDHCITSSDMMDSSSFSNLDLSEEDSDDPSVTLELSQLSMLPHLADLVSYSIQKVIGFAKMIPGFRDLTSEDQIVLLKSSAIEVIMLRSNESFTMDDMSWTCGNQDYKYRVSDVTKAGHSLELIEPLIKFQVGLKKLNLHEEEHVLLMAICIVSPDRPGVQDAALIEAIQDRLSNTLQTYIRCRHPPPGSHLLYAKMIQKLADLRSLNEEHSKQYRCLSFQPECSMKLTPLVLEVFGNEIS
Bile acid receptor (Homo sapiens), sequence (Q96RI1 whole entry, looked up): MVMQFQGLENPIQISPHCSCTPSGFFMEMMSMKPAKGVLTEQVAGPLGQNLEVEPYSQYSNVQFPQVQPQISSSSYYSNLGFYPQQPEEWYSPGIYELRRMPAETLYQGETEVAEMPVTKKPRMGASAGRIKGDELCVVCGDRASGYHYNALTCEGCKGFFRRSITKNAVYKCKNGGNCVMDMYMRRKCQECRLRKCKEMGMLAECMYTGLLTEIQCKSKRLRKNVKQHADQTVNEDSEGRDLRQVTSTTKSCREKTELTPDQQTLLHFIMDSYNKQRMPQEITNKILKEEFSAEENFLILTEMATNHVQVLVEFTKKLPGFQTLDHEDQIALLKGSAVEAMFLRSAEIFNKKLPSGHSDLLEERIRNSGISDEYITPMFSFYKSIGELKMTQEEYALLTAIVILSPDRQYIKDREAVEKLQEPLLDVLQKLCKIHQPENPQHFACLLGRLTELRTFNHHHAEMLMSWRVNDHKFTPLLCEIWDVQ
Peroxisome proliferator-activated receptor gamma (Homo sapiens), sequence (P37231 whole entry, looked up): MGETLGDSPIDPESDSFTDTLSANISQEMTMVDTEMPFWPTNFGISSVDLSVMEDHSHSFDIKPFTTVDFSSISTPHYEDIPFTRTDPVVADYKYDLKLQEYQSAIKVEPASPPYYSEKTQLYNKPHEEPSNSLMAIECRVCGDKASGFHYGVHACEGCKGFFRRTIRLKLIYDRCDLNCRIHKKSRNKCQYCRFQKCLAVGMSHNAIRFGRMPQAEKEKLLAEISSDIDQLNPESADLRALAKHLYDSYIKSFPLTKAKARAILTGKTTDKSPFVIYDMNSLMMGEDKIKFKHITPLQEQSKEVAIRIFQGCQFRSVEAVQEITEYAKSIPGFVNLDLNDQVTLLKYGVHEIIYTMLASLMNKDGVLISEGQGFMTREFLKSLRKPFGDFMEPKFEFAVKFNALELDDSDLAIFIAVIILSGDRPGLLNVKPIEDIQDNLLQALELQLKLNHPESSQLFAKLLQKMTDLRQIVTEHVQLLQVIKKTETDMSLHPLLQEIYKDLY

As to `CC(C)CC(C)CC(O)CC(C)C` (centres undefined), the Potency result in assay [1], in [2], in assay [3], in [4], in assay [5] and in assay [6] was “inactive” throughout. Besides, the Potency result in assay [9], in [11] and in [13] was “inactive” in each case. Also, the result in assay [7], in [8], in assay [10], in assay [12], in assay [14] and in assay [15] was inactive. Besides, in assay [16], the compound was classed as inactive.
Turning to `COc1cc2c(c(OC)c1OC)-c1ccc(OC)c(=O)cc1[C@@H](NC(C)=O)CC2`, the Potency entry in [1], in [2], in assay [3], in assay [17], in [4] and in assay [6] was “inactive” each time. In addition, the Potency entry in assay [9], in assay [11] and in [18] was “inactive” in each case. Besides, the compound was classed as inactive in assay [7], in [8], in assay [14], in [15] and in assay [16].
`NC(N)=NC(N)=NCCc1ccccc1`: the Potency entry in [1], in assay [2], in [3], in assay [19], in assay [4] and in assay [6] was “inactive” each time. Further, the Potency entry in [9], in assay [11] and in assay [18] was “inactive” in each case. Moreover, in assay [5], the Potency was 6.08 µM (active) and 6.68 µM (active). Also, the call in assay [7], in [8], in [10], in assay [12] and in [15] was inactive.
For `COCCOCCOC`, the Potency entry in [1], in assay [2], in assay [3], in assay [4], in assay [5] and in assay [6] was “inactive” in each case. For the same compound, the Potency entry in assay [9], in assay [11], in assay [13], in assay [18] and in assay [20] was “inactive” throughout. Also, the outcome in [7], in [8], in assay [10], in assay [12], in assay [14] and in assay [15] was inactive. Moreover, in assay [16], the compound was classed as inactive.
For `Cc1cccc(C)c1O`, the Potency result in assay [1], in assay [2], in [3], in assay [19], in assay [4] and in assay [5] was “inactive” in each case. Moreover, the Potency entry in [6], in assay [9], in assay [11] and in assay [20] was “inactive” throughout. The result in assay [7], in [8], in [10], in assay [12], in assay [15] and in assay [16] was inactive.
As to `CN(C)C=O`, the Potency entry in [1], in [2], in [3], in assay [19], in assay [4] and in [5] was “inactive” throughout. The Potency result in assay [6], in assay [9], in [11] and in assay [13] was “inactive” each time. The outcome in assay [7], in assay [8], in [14] and in [15] was inactive.
`COc1ccccc1O`: the Potency result in assay [1], in assay [2], in assay [3], in [4], in [5] and in assay [9] was “inactive” throughout. Moreover, the Potency result in [11], in [13] and in assay [20] was “inactive” throughout. Further, in assay [6], the Potency result was “inactive and 24.5 µM (active)”. Also, the compound was classed as inactive in [7], in assay [8], in assay [10], in assay [12], in assay [14] and in assay [15]. Besides, the outcome in [16] was inactive.
As to `OC[C@@H](O)[C@@H](O)[C@H](O)[C@H](O)CO`, the Potency entry in [1], in assay [2], in assay [3], in assay [17], in [4] and in assay [5] was “inactive” in each case. The Potency entry in [6], in [9], in assay [11] and in assay [20] was “inactive” in each case. In addition, the outcome in assay [7], in [8], in assay [15] and in [16] was inactive.
